This is an account of results in PubChem BioAssay (NCI).

A short description of assay [1]: NCI Yeast Anticancer Drug Screen. Data for the rad50 strain (AID 155).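 Further: 0% = growth of vehicle-only cultures of the same strain.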 As to conditions: S. cerevisiae rad50 strain growth inhibition, stronger effect = higher value. In short, it runs like this:
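Compounds were tested on a yeast strain with an engineered DNA damage repair alteration; the reported value is growth inhibition normalised to vehicle treatment.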

Assay [2] can be described thus: NCI Yeast Anticancer Drug Screen. Data for the mec2-1 strain (AID 157). The note with it: S. cerevisiae mec2-1 strain, stronger effect = higher value. The method, boiled down:
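Using mec2-1 yeast: add compound, measure growth, express inhibition versus vehicle-treated cultures.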

Assay [3] is described as follows: NCI Yeast Anticancer Drug Screen. Data for the sgs1 mgt1 strain (AID 161).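 Further: 0% = growth of cultures given vehicle only.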 The note with it: S. cerevisiae sgs1 mgt1 strain, stronger effect = higher value. The method, boiled down: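 Growth of a repair-deficient yeast mutant was monitored after compound treatment and expressed as inhibition relative to vehicle-treated cultures.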
Assay [4] can be described thus: NCI Yeast Anticancer Drug Screen. Data for the cln2 rad14 strain (AID 165).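 Further: 0% = growth equal to vehicle treated cultures.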 As to conditions: S. cerevisiae cln2 rad14 strain, stronger effect = higher value. The method, boiled down:
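Yeast strain cln2 rad14, bearing defects in cell cycle control and DNA repair, serves as the test system; values reflect growth inhibition compared with vehicle.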

Assay [5] in a line: NCI Yeast Anticancer Drug Screen. Data for the bub3 strain (AID 167). The note with it: S. cerevisiae bub3 mutant strain, stronger effect = higher value. In short, it runs like this: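 Growth of a checkpoint-deficient yeast mutant is measured after compound exposure. Values represent inhibition relative to vehicle.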
Assay [6] can be described thus: NCI Yeast Anticancer Drug Screen. Data for the mlh1 rad18 strain (AID 175). The note with it: S. cerevisiae mlh1 rad18 strain growth inhibition, stronger effect = higher value. The method, boiled down: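 Steps: expose repair-defective yeast to compound; measure growth; express inhibition against vehicle-treated controls.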
[7] abbreviates: at 5.0 µM (retest, dose inferred, filed as 0.5).
Where [8] appears, read: at 50.0 µM (retest, dose inferred, filed as 5.0).

About 79,000 compounds went through this panel and 15% of them were active in at least one assay; those are over-represented in the sample as a whole. Unmarked numbers belong to inactive results. Activity calls are given as the source filed them. No stated cut-off is given here; in the data, active means growth inhibition above about 70%; inactive means the rest.

As to `NN1CCOC(c2ccccc2)C1` (configuration not stated), the growth inhibition was 15% in assay [1] (setting [7]); 57% in assay [1] (setting [8]); 11% in assay [2] (setting [7]); 24% in assay [2] (setting [8]); 7% in assay [3] (setting [7]); 49% in assay [3] (setting [8]). The growth inhibition was 0% in assay [4] (setting [7]); 4% in assay [4] (setting [8]); 34% in assay [5] (setting [7]); 61% in assay [5] (setting [8]); -12% in assay [6] (setting [7]); 28% in assay [6] (setting [8]).
For `CCOC(=O)c1c2ccc(/C=C/C(=O)OC)ccc-2c(C(=O)OCC)c1N`, the growth inhibition in assay [1] (at 50.0 µM unless noted) was -23.8%; in assay [2] (at 50.0 µM unless noted), -24.4%; in assay [3] (at 50.0 µM unless noted) it was -23.4%; in assay [4] (at 50.0 µM unless noted), -23.2%; in assay [5] (at 50.0 µM unless noted), -37.6%.
As for `O=C(O)/C=C\C(=O)Nc1cccc2ccccc12`, the growth inhibition in assay [1] (setting [7]) is 4%; in assay [1] (setting [8]) it was 60%; in assay [2] (setting [7]), -1%; in assay [2] (setting [8]), 30%; in assay [3] (setting [7]) it was 7%; in assay [3] (setting [8]) it was 88% (active). For the same molecule, the growth inhibition in assay [4] (setting [7]) is -1%; in assay [4] (setting [8]) it was 8%; in assay [5] (setting [7]), -1%; in assay [5] (setting [8]), 42%; in assay [6] (setting [7]), -35%; in assay [6] (setting [8]) it was 25%.
As for `OC1(c2cccnc2)c2ccccc2Oc2ccccc21`, the growth inhibition in assay [1] (at 50.0 µM unless noted) was -11.8%; in assay [2] (at 50.0 µM unless noted), 7.25%; in assay [3] (at 50.0 µM unless noted), 0.7%; in assay [4] (at 50.0 µM unless noted) it was -28.1%; in assay [5] (at 50.0 µM unless noted), -3.7%.
`CC(O)C(=O)NC1CCCCC1` (configuration not stated): the growth inhibition in assay [1] (setting [7]) was 3%; in assay [1] (setting [8]), 26%; in assay [2] (setting [7]) it was 1%; in assay [2] (setting [8]), 1%; in assay [3] (setting [7]) it was 1%; in assay [3] (setting [8]), 12%. Moreover, the growth inhibition in assay [4] (setting [7]) is 1%; in assay [4] (setting [8]), 3%; in assay [5] (setting [7]) it was 2%; in assay [5] (setting [8]), -4%; in assay [6] (setting [7]), 3%; in assay [6] (setting [8]), 17%.
For the molecule `C/C(=N\NC(=S)N1CCC(N2CCCCC2)CC1)c1ccccn1`, the growth inhibition is 83.8% (active) in assay [1] (at 50.0 µM unless noted); 88.1% (active) in assay [2] (at 50.0 µM unless noted); 88% (active) in assay [3] (at 50.0 µM unless noted); 84.8% (active) in assay [4] (at 50.0 µM unless noted); 86% (active) in assay [5] (at 50.0 µM unless noted).
Regarding `Cc1cn(C2CC(ON)C(CO)O2)c(=O)[nH]c1=O` (configuration not stated), the growth inhibition is -8.1% in assay [1] (at 50.0 µM unless noted); -1.15% in assay [2] (at 50.0 µM unless noted); 23.2% in assay [3] (at 50.0 µM unless noted); 13.9% in assay [4] (at 50.0 µM unless noted); 6.25% in assay [5] (at 50.0 µM unless noted).
In the same order, the values of `CC1(C)C2CC(O)C1CCC2=O` (configuration not stated) are -4.15%, -16.2%, -33.8%, 6% and -21%.
In the same order, the values of `COc1ccc2c3c(ccc2c1)[C@@H]1C/C(=C(\OC(C)=O)C(F)(F)F)C(=O)[C@@]1(C)CC3` are -0.85%, -4.85%, 0.4%, 20.8% and -11.2%.
The like results for `O=C(O)c1nc(-c2ccccc2)ncc1-c1nnnn1-c1ccccc1` were, in that order, -37.7%, 3.75%, -21.9%, 4.7% and -18.7%.
In the case of `CC(CCC#CC(=O)O)OC1CCCCO1` (configuration not stated), the growth inhibition in assay [1] (at 50.0 µM unless noted) is -14.9%; in assay [2] (at 50.0 µM unless noted), -33%; in assay [3] (at 50.0 µM unless noted) it was -2.05%; in assay [4] (at 50.0 µM unless noted), 2.95%; in assay [5] (at 50.0 µM unless noted), -15.1%.
In the same order, the values of `CCC(C)(O)c1cn(-c2ccc(Cl)cc2)nn1` (configuration not stated) are -31.4%, -32.9%, -4.4%, 16.4% and -6.55%.
In the same order, the values of `Clc1ncc(Cl)c(Cl)n1` are 68.7%, 18.6%, -46.8%, -22.5% and -50.8%.
In the same order, the values of `N#CCN(CC#N)C1CC=CCC1N(CC#N)CC#N` (configuration not stated) are -26.2%, 1%, -30.2%, -20.8% and -21%.
For the molecule `CCOC(=O)C(=CNC(=S)N=Nc1c(O)[nH]c2ccccc12)C(=O)OCC`, the growth inhibition in assay [1] (at 50.0 µM unless noted) was -58.4%; in assay [2] (at 50.0 µM unless noted) it was -69.2%; in assay [3] (at 50.0 µM unless noted), -45%; in assay [4] (at 50.0 µM unless noted), 2.85%; in assay [5] (at 50.0 µM unless noted), -36.9%.
In the same order, the values of `CC(=O)c1sc2[n+](c1C)C(=O)/C(=C\c1ccccc1Cl)S2` are 15.7%, -17.6%, -1%, 10.2% and -7.75%.
`COC1=C2CC(C)CC(OC)C(O)C(C)/C=C(\C)C(OC(N)=O)C(OC)/C=C\C=C(/C)C(=O)NC(=C(/C=N/N3CCCCC3)C1=O)C2=O` (configuration not stated): the growth inhibition in assay [1] (at 50.0 µM unless noted) is 17.4%; in assay [2] (at 50.0 µM unless noted), 10.3%; in assay [3] (at 50.0 µM unless noted), -13.9%; in assay [4] (at 50.0 µM unless noted), -15.7%; in assay [5] (at 50.0 µM unless noted), -12.8%.
`C/C(N=NC(=S)N1CC2CCC(CC2)C1)=C1\C=CC=CN1O`: the growth inhibition in assay [1] (at 50.0 µM unless noted) is 80.3% (active); in assay [2] (at 50.0 µM unless noted), 85.7% (active); in assay [3] (at 50.0 µM unless noted), 82.2% (active); in assay [4] (at 50.0 µM unless noted), 69.5%; in assay [5] (at 50.0 µM unless noted) it was 78% (active).
In the same order, the values of `O=C(NNC(=O)c1ccc2ccccc2c1)c1ccc(Cl)cc1` are -19.2%, -51%, -11%, 3.55% and -13.6%.
For `Cc1ccc2nc(C=Nc3ccccc3Cl)cc(C)c2c1`, the growth inhibition is -7.4% in assay [1] (at 50.0 µM unless noted); -5.85% in assay [2] (at 50.0 µM unless noted); -9.3% in assay [3] (at 50.0 µM unless noted); 17.8% in assay [4] (at 50.0 µM unless noted); -4.45% in assay [5] (at 50.0 µM unless noted).
The like results for `CCCCC(OC(=O)c1ccccc1)c1cc(OC(=O)c2ccccc2)c2c(c1OC(=O)c1ccccc1)CC(C)=C(C)C2` (configuration not stated) were, in that order, 84% (active), 49.6%, 99% (active), 53.4% and 48.2%.
For the molecule `NNC(=O)c1c(O)ccc2ccccc12`, the growth inhibition in assay [1] (at 50.0 µM unless noted) is 19.2%; in assay [2] (at 50.0 µM unless noted), -28.1%; in assay [3] (at 50.0 µM unless noted), 23.4%; in assay [4] (at 50.0 µM unless noted), 20.2%; in assay [5] (at 50.0 µM unless noted), -4.2%; in assay [6] (at 50.0 µM unless noted), 12.6%.
